Screening results deposited in PubChem BioAssay by National Center for Advancing Translational Sciences (NCATS).
DT40 TDP1 CPT = qHTS for Inhibitors of human tyrosyl-DNA phosphodiesterase 1 (TDP1): qHTS in cells in presence of CPT; chicken DT40 Tdp1-/-;hTDP1 cells + 20 nM CPT, ATP luminescence, 48 h; Potency, µM (series often up to 46.2 µM), for the others: at the highest dose activity change, negative = growth inhibition, actives largely listed as inhibitors; 420,000 tested, 12% active; AID 686979, 2013; further: potency means the concentration at half of the fitted maximal effect; on the % scale 0 is the no-effect control and ±100 the full control effect; nearly all actives have a fitted effect of over 55% in size
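Chicken DT40 Tdp1-/- cells stably complemented with human TDP1 were seeded at 400 cells/well in medium containing 20 nM camptothecin, exposed to pin-transferred compounds, and grown at 37 °C for at least 48 hr. Viability was read as ATP luminescence.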
ClpP mod = qHTS Assay for Activators of ClpP; purified B. subtilis ClpP, FRET peptide cleavage, 20 min; Potency, µM (titrated, usually from 57.5 µM), without a hit: at the top dose activity change, negative = active; 340,000 tested, 1.9% active; AID 651965, 2013; active means well fitted falling curve with a large enough effect; inconclusive means small, poorly fitted or top-dose-only effect; inactive means no such curve, though single readings can be large or run the other way; further: potency means the concentration at half of the fitted maximal effect; the source files actives as falling curves though it sought activators and does not explain the sign; nearly all actives have a fitted effect of over 65% in size
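Purified B. subtilis ClpP, 10 microg/mL final in Tris/HCl pH8 with KCl, BSA, glycerol and Tween-20, cleaved an Abz/nitrotyrosine-quenched decapeptide. Fluorescence (ex 320, em 430) was read at 0 and 20 min at room temperature. Delta was normalized to 5.8 microM ADEP and DMSO/no-enzyme controls.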
DT40 TDP1 no CPT = qHTS for Inhibitors of human tyrosyl-DNA phosphodiesterase 1 (TDP1): qHTS in cells in absence of CPT; DT40 Tdp1-/- hTDP1 cells, no CPT, ATP luminescence, 48 h; Potency, µM (highest dose often 46.2 µM), for inactives: top-dose activity change, negative = growth inhibition, usual class: inhibitors; 420,000 tested, 15% active; AID 686978, 2013; further: potency means the concentration at half of the fitted maximal effect; on the % scale 0 is the no-effect control and ±100 the full control effect; nearly all actives have a fitted effect of over 55% in size
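DT40 Tdp1-/-;hTDP1 cells, no CPT (DMSO vehicle only), 400 cells/well; compounds pin-transferred; ≥48 hr, 37 °C; CellTiter-Glo 30 min RT dark, luminescence read.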
IL1B secr inh = qHTS for Inhibitors of Inflammasome Signaling: IL-1-beta AlphaLISA Primary Screen; activity change, % at 57.5 µM; THP-1 LPS/ATP IL-1B secretion, AlphaLISA, 16 h; active compounds read low; 360,000 tested, 4.7% active; in the data active means activity change below about -50%; inconclusive means mostly about -30% to -49%; further: on the % scale 0 is the no-effect control and ±100 the full control effect
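Secreted IL-1B measured by AlphaLISA bead assay after 16 h compound exposure of THP-1 cells; compounds (final up to 57.5 uM) added 1 h before LPS (250 ng/mL) and ATP (1.25 mM) stimulation; lower signal means less secretion.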
DRD3 agonist = qHTS of D3 Dopamine Receptor Agonist: qHTS; D3R DiscoveRx beta-arrestin cells, luminescence, 90 min; 410,000 tested, 0.58% active; D(3) dopamine receptor (Homo sapiens), P35462; AID 652048, 2013; max activation, %; in the data active means max activation above about 30%; further: 0% is about no effect
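Cells at 1500/well, incubated overnight, then treated with pinned compounds (dopamine as control) for 90 min at 37 degrees C. DiscoveRx reagent added for 30 - 60 minutes at room temperature; luminescence read.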
D3 antag = qHTS of D3 Dopamine Receptor Antagonist: qHTS; D(3) dopamine receptor (Homo sapiens), P35462; D3R cells, DiscoveRx beta-arrestin luminescence, antagonist mode; active compounds read low; AID 652054, 2013; max response, negative = inhibition, %; 360,000 tested, 2.5% active; in the data active means max response below about -50%; inconclusive means no clear call, values can overlap the other calls; further: on the % scale 0 is the no-effect control and ±100 the full control effect
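Cells plated overnight at 1500 cells/well, then exposed to library compounds with dopamine controls for 90 minutes at 37 degrees C. DiscoveRx reagent added for 30–60 minutes at room temperature; luminescence read, quantitative HTS format.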
* hit, by the source's call; u = inconclusive; x = no result given. Most compounds without a hit are left out; they make up all but 21% or so of the library. Unless noted, the call rests on the fitted dose curve; in most records, active means well fitted inhibition curve with a large enough effect; inconclusive means small, poorly fitted or top-dose-only effect; inactive means flat fitted curve, though single readings scatter.

SMILES	DT40 TDP1 CPT	ClpP mod	DT40 TDP1 no CPT	IL1B secr inh	DRD3 agonist	D3 antag
COc1ccccc1/C=C1/C(=O)ON=C1C	u	-1%	u	-21	3	0
CC1(C(=O)Nc2ccc3c(c2)OCO3)CCN1Cc1csc2ccccc12 (centres undefined)	23µM*	1%	u	u	16	44
O=C(Nc1cccc(F)c1F)C1CCN(c2ncccn2)CC1	-19%	-21%	-23%	x	0	x
Cc1cccc(COC[C@H](Cc2ccccc2)N2CCN(C(=O)c3ccc(C(F)(F)F)cc3)CCC2=O)c1	u	3%	18µM*	-67*	-2	-5
COc1ccc(C(=O)Nc2ccc(C)cn2)cc1S(=O)(=O)N1CCCc2ccccc21	u	-13%	u	-6	1	-13
COc1ccc(NC(=O)CSc2nc3ccccc3nc2N2CCOCC2)cc1	-9%	-4%	-26%	-22	3	9
CSc1ccc(Cn2c(C)c(C(=O)NCc3ccco3)sc2=O)cc1	u	1%	u	-101*	-2	-4
COc1cccc(-c2ccc3ncnc(N4CCN(C)CC4)c3c2)c1	13µM*	x	23µM*	x	x	x
CC(=O)N1N=C(c2ccccc2OC(=O)/C=C/c2ccccc2)CC1c1ccccc1 (centres undefined)	-15%	1%	u	-2	-11	-15
Cc1cccc(NC(=O)C2=C(O)c3ccccc3N(C)S2(=O)=O)c1	u	3%	15µM*	34	2	u
O=C(CN(Cc1ccccc1Cl)S(=O)(=O)c1ccc(Cl)cc1)N/N=C/c1ccc(C(=O)O)cc1	-12%	-3%	5%	6	-7	-8
O=C(COC(=O)/C=C/c1ccccc1[N+](=O)[O-])Nc1ccc(S(=O)(=O)N2CCOCC2)cc1	5%	1%	-17%	-5	0	18
CC(C)C(=O)c1cc2c(cc1NC(=O)c1ccccc1F)OCCO2	u	-8%	u	x	4	x
CSc1ccc(CN2CCC(C)(Oc3ccc(-n4ccnc4)cc3)C2)cc1 (centres undefined)	18µM*	0%	18µM*	u	-22	-97*
O=C(CSc1ccc(-c2ccc(F)cc2)nn1)N1CCCc2ccccc21	16µM*	1%	u	14	3	3
CNC(=O)C1CCC(Cn2c(=O)c3sccc3n(CC(=O)N3CCCC3)c2=O)CC1 (centres undefined)	-13%	-2%	-9%	x	5	x
Cc1cccc(-n2cnc3cc(C(=O)NCC4CCCO4)ccc32)c1 (centres undefined)	9.2µM*	-6%	7.3µM*	u	-7	-10
COCC(=O)N1CCC2(CC1)CN(C(c1ccccc1)c1ccccc1)C2	2%	x	-28%	x	x	x
O=S(=O)(c1ccc(F)cc1)N(CCO)CC(O)Cn1c2ccccc2c2ccccc21 (centres undefined)	u	-13%	16µM*	-4	-9	25
COc1ccc(S(=O)(=O)NCc2ccco2)cc1N(C)S(=O)(=O)c1ccccc1	-4%	-1%	u	2	0	-19
CC(=O)c1ccc(Nc2cc(C)nc3ccccc23)cc1	12µM*	x	13µM*	7	-2	2
CC(=O)NC(C(=O)O)C(C)(C)SN=O (centres undefined)	5%	x	-11%	x	x	x
Cc1cc2oc(C(=O)Nc3ccc(S(=O)(=O)N(C)c4ccccc4)cc3)cc(=O)c2cc1C	-14%	-1%	-3%	x	7	x
Cc1ccc(NC(=O)CSc2nc(-c3ccco3)cc(C(F)(F)F)n2)cc1C	2.3µM*	-1%	3.7µM*	24	9	21
CCCCNc1c(C(=O)OCC)c(C)nc2c1cnn2CC	13µM*	-1%	21µM*	1	-18	0
SMILES	DT40 TDP1 CPT	ClpP mod	DT40 TDP1 no CPT	IL1B secr inh	DRD3 agonist	D3 antag
COc1ccc(C)cc1Nc1nc(-c2ccccc2O)nc2ccccc12	-14%	-1%	-8%	10	1	7
Cc1ccc2nc(-c3cc(NC(=O)c4ccc5c(c4)OCCO5)ccc3Cl)oc2c1	u	u	16µM*	x	-14	x
Cc1ccc(Cn2c(CO)cnc2SCc2ccc(F)cc2)cc1	10µM*	-1%	16µM*	x	-6	x
Cc1nn(C)c(C(=O)N/N=C/c2cccc3ccccc23)c1Cl	0%	14µM*	-3%	-14	-7	-14
O=C(CSC1=NCCS1)NCc1ccco1	13µM*	0%	12µM*	27	-3	-1
CCc1ccc(NC(=O)c2nc3nc(C)cc(C(F)F)n3n2)cc1	u	2%	u	x	-5	x
COc1ccc(OC)c(S(=O)(=O)CC(O)COc2ccccc2Cl)c1 (centres undefined)	u	0%	-10%	13	5	6
O=C(Nc1ccn(CCCNCCc2ccccn2)c(=O)n1)OCc1ccccc1	0%	0%	-1%	-2	-7	-15
COC(=O)c1cccc(-n2c(CCC(=O)O)ccc2-c2ccc(OC)cc2)c1	15µM*	-2%	15µM*	x	-2	x
COc1ccc(Br)cc1-c1noc(-c2ccccc2F)n1	-5%	-23%	2%	14	7	-17
Cc1ccccc1CN1C(=O)C(O)(c2c[nH]c3ccccc23)c2cc(Cl)ccc21 (centres undefined)	16µM*	-2%	18µM*	x	-8	x
O=C(NC(=S)NCc1ccccc1)C1CCCCC1	18µM*	13µM*	21µM*	31	-2	-54*
CCCc1nc(C)cc(N2CCN(c3ccccc3)CC2)n1	29µM*	x	21µM*	-3	3	23
CCCCc1cc(=O)oc2cc(OCC(=O)N(CC)CC)c(Cl)cc12	u	4%	u	-22	6	25
Cc1cccc(CN2CCC(C(=O)Nc3cccc(-c4cccc(F)c4)c3)CC2)n1	8.2µM*	-1%	2.9µM*	u	-14	11
